These results are taken from PubChem BioAssay (NCI).

SMILES strings stand for the structures. This is part of a sample that, as a whole, favours compounds with a hit. Of some 83,000 tested, about 20% had one in any assay.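 96-well plates, one dose, 48 hours. Percent growth reported; active if below 10.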 A number with no mark means an inactive call. Activity calls are given as the source filed them.

Common to all, as to assay: NCI-60 one-dose screen, 48 h (100 = growth as untreated, 0 = no growth, -100 = all killed)
Common to all, as to settings: 10 µM unless noted

For test [1], the system named is SR leukemia.
Test [2] deals with RPMI-8226 leukemia.
The test system of test [3] is OVCAR-8 ovarian.
Test [4] concerns OVCAR-5 ovarian.
The test system of test [5] is OVCAR-4 ovarian.
For test [6], the system named is SK-OV-3 ovarian.
In test [7] the test system is IGROV1 ovarian.
The subject of test [8] is HS 578T breast.
Test [9] deals with NCI/ADR-RES ovarian.
For test [10], the system named is T-47D breast.
Test [11] has as its system BT-549 breast.
Test [12] relates to MDA-MB-435 melanoma.
Test [13] has as its system SW-620 colon.
The test system of test [14] is MCF7 breast.
Test [15] relates to HCT-116 colon.
For test [16], the system named is HCC-2998 colon.
Test [17] deals with KM12 colon.

As for `COc1cc(OC)cc(-c2cc(-c3c[nH]c4ccccc34)nc(-c3c[nH]c4ccccc34)c2C#N)c1`, the growth in test [1] was 81.3%; in [2], 99%; in test [3], 102%; in [4], 109%; in test [5], 102%; in test [6], 99.9%. Also, the growth in test [7] is 93.7%; in test [8] it was 102%; in test [9], 97.1%; in test [10] it was 98.3%; in test [11], 104%; in test [12], 99.4%. The growth is 103% in [13]; 90.7% in [14]; 101% in [15]; 113% in [16]; 98.7% in [17].
Consider `Fc1cc(F)cc(NNC(=S)c2ccccc2)c1`, for which the growth in [1] was 23.2%; in [2] it was 15.6%; in test [3], 41%; in test [4], 91.8%; in test [5], 49.1%; in test [6], 28.1%. Besides, the growth in test [7] is 57.2%; in test [8], 61.3%; in test [9], 55.2%; in test [10], -2.7% (active); in test [11] it was 17.8%; in [12], 64%. The growth in test [13] is 58%; in test [14] it was 37.5%; in [15], 20.9%; in test [16], 87%; in test [17], 49.1%.
For the compound `Cc1ccccc1Nc1nc(SC(C)C)nc(-c2ccccc2)c1C#N`, the growth in test [1] was 89.6%; in test [2] it was 83.8%; in test [3], 19.9%; in test [4] it was 71.9%; in test [5] it was 13.4%; in [6], 94.3%. Further, the growth in test [7] was -50.3% (active); in test [8], 63.1%; in [9], 34.7%; in test [10], 88.1%; in [11], 97.1%; in test [12] it was 44.9%. Moreover, the growth in test [13] was 43.1%; in test [14], 51.6%; in [15] it was 2.97% (active); in test [16] it was 86.4%; in [17], 94.2%.
Take `CS(=O)(=O)c1ccc(/C(=N/N=C(N)N)c2ccc(Cl)cc2)cc1`: the growth in [1] was 35.1%; in [2], 101%; in test [3], 103%; in [4] it was 99.7%; in test [5], 98.4%; in test [6], 87.2%. Moreover, the growth in test [7] is 85.6%; in [8], 91.8%; in [9], 102%; in test [10] it was 89%; in test [11], 85%; in test [12], 8.68% (active). Besides, the growth in test [13] was 74.6%; in [14], 32.8%; in test [15], 73.8%; in [16] it was 91.2%; in test [17], 72%.
In the case of `Cc1ccsc1[C@H]1c2[nH]c3ccccc3c2C[C@H]2C(=O)N(CCCCCCC(=O)NO)CC(=O)N12`, the growth in test [1] is 42%; in [2], 58.8%; in test [3], 79.2%; in test [4], 73.7%; in [5], 106%; in test [6], 105%. The growth was 87.4% in [7]; 85.4% in [8]; 95.9% in test [9]; 57.6% in test [10]; 106% in [11]; 90.6% in test [12]. Moreover, the growth was 82.5% in test [13]; 50.1% in [14]; 68.1% in [15]; 88.1% in test [16]; 81.1% in [17].
Consider `COc1ccc(-c2c(C(N)=O)c(N)n(Cc3nc4ccccc4[nH]3)c(=O)c2C#N)c(OC)c1`, for which the growth in test [1] was 90.5%; in [2], 99%; in test [3] it was 97.2%; in [4], 110%; in [5], 108%; in test [6] it was 90.9%. In addition, the growth in test [7] was 72%; in [8] it was 99.2%; in [9] it was 102%; in [10], 89.6%; in test [11], 105%; in [12], 109%. Further, the growth in test [13] was 105%; in [14], 76.5%; in test [15], 104%; in test [16] it was 110%; in test [17] it was 99.8%.
For the compound `O=C(/C=C/C=C/c1csc(Br)n1)NO`, the growth in [1] was 60%; in [2] it was 60.7%; in [3], 85.7%; in test [4], 98.2%; in test [5], 103%; in [6], 113%. Moreover, the growth is 106% in test [7]; 98.5% in [8]; 74.6% in test [9]; 103% in test [10]; 98.4% in [11]; 92.6% in test [12]. In addition, the growth was 103% in [13]; 84.2% in test [14]; 95.8% in test [15]; 107% in test [16]; 93.4% in test [17].
As for `C/C(=N\NC(=O)/C=C/CC(=O)O)c1nnn(-c2ccc([N+](=O)[O-])cc2)c1C`, the growth in [1] is 95.4%; in test [2] it was 101%; in [3], 101%; in [4] it was 108%; in [5], 106%; in test [6], 106%. Besides, the growth was 103% in test [7]; 116% in test [8]; 102% in test [9]; 98.9% in test [10]; 103% in test [11]; 103% in [12]. Also, the growth in test [13] is 100%; in test [14], 97.8%; in test [15], 97.9%; in [16] it was 105%; in [17] it was 97.2%.
`CC[C@]12C=CCN3CC[C@@]4(c5ccc(OC)cc5N(C)[C@H]4[C@@](O)(C(=O)OC)[C@@H]1OC(=O)CCN1CCc4ccccc4C1)[C@@H]32`: the growth in test [1] was 82.2%; in [2], 78.4%; in test [3] it was 94.9%; in test [4] it was 96.3%; in test [5], 91.2%; in test [6] it was 103%. For the same compound, the growth in [7] was 81.5%; in test [8], 92%; in test [9], 80.5%; in [10], 84%; in test [11], 93.2%; in test [12], 95.6%. Further, the growth was 95.6% in test [13]; 82.5% in test [14]; 90.9% in [15]; 69.5% in test [16]; 103% in test [17].
On to `COc1ccc(-c2cc(-c3ccc(N4CCOCC4)cc3)n3c(n2)nc2ccccc23)cc1OC`, for which the growth was 70.3% in test [1]; 57.5% in test [2]; 82.5% in [3]; 108% in test [4]; 87.9% in [5]; 118% in [6]. Also, the growth in test [7] is 95.1%; in test [8], 98.2%; in [9], 87.9%; in [10] it was 81%; in [11], 82.3%; in test [13], 99.2%. Further, the growth in [14] was 90.1%; in test [15], 96%; in test [16] it was 110%; in test [17] it was 99%.
Consider `Cn1c2nc3ccccc3c-2cc2ccccc21`, for which the growth in test [1] was 18.7%; in [2] it was 54.9%; in [3], 32.8%; in test [4] it was 48%; in test [5], 50%; in test [6], 48.9%. The growth in test [7] was -10.8% (active); in test [8], 55.9%; in [9] it was 42.6%; in test [11], 101%; in [12], 39.5%; in test [13] it was 28.3%. Moreover, the growth in test [14] is 10.9%; in [15], 22.1%; in [16], 52.9%; in test [17], 31.8%.
As to `O=C(O)CC1CCN(c2ccc3nnc(Cl)n3n2)CC1`, the growth was 110% in test [1]; 111% in test [2]; 104% in test [3]; 97.3% in [4]; 108% in test [5]; 96.2% in test [6]. Moreover, the growth in test [7] is 102%; in test [8] it was 102%; in test [9], 98.6%; in test [11], 101%; in test [12] it was 105%; in [13] it was 102%. Also, the growth is 91.2% in test [14], 103% in test [15], 107% in test [16] and 98.1% in [17].
As for `Cc1ccc(Nc2nc(SC(C)C)nc(-c3ccccc3)c2C#N)cc1`, the growth in [1] is 102%; in [2], 99%; in [3], 97%; in [4], 81.8%; in [5], 87.3%; in test [6], 96.2%. The growth is 91% in test [7]; 87.8% in [8]; 92.2% in [9]; 88.4% in [10]; 79.6% in [11]; 89.2% in test [13]. The growth is 92.3% in test [14], 92.1% in test [15], 88.2% in [16] and 96.1% in test [17].
As to `Cc1ccc(N2CCN(C3=C(Cl)C(=O)c4ncccc4C3=O)CC2)cc1`, the growth is 4.58% (active) in test [1]; 11.8% in test [2]; 67.9% in [3]; 110% in test [4]; 48.3% in [5]; 112% in [6]. Besides, the growth in test [7] is 58.6%; in test [8], 79.7%; in [9], 55.8%; in test [11] it was 103%; in test [12], -81.2% (active); in [13], -79.7% (active). Moreover, the growth was -62% (active) in [14], -78.1% (active) in [15], 104% in test [16] and 80% in test [17].
As for `O=C(CCCCCCN1CC(=O)N2[C@@H](c3ccccc3Br)c3[nH]c4ccccc4c3C[C@H]2C1=O)NO`, the growth in [1] is 14%; in [2], 12%; in test [3], 34.1%; in test [4], 50.9%; in test [5], 88.1%; in test [6], 75.5%. Moreover, the growth in [7] is 48.3%; in test [8] it was 59.6%; in test [9], 83.7%; in [10] it was 19.2%; in test [11] it was 87.1%; in test [13], 24.7%. Also, the growth was 21.4% in test [14], 12.7% in test [15], 56.9% in [16] and 73% in test [17].
As for `CN1CCN(CCNc2nc(-c3cccc(NS(=O)(=O)c4cccc5c(N(C)C)cccc45)c3)cs2)CC1`, the growth is 23.4% in test [1]; 35.8% in [2]; 75.9% in test [3]; 90.3% in [4]; 71.5% in test [5]; 91.6% in [6]. Moreover, the growth was 78.5% in test [7]; 87.9% in [8]; 86.9% in test [9]; 39.6% in test [10]; 58.6% in test [11]; 70.5% in test [13]. Besides, the growth in [14] was 11.1%; in test [15], 32.2%; in test [16], 49.5%; in [17], 77.3%.
With `COc1ccc(/C=N\NC(=O)c2cnn(CC(O)c3ccccc3)c2N)cc1OCc1ccc(Cl)cc1` (stereo not drawn), the growth in test [1] is 65.8%; in [2], 65.5%; in test [3] it was 74%; in test [4], 79.9%; in [5], 74.1%; in test [6], 93.8%. The growth was 91.9% in [7]; 43.2% in test [8]; 56.9% in test [10]; 109% in [11]; 78.7% in test [12]; 64.5% in [13]. Further, the growth in test [14] was 60.8%; in [15], 49.4%; in test [16], 108%; in test [17], 75%.
On to `Cc1ccc([C@H]2c3[nH]c4ccccc4c3C[C@H]3C(=O)N(CCCCCCC(=O)NO)CC(=O)N23)s1`, for which the growth in [1] is 23%; in test [2], 27.9%; in [3], 44.4%; in [4] it was 52.8%; in [5], 79.5%; in test [6], 86.3%. Besides, the growth in [7] is 55.7%; in [8], 76.6%; in test [9], 94.3%; in test [10] it was 37.3%; in [11] it was 90.9%; in [12], 45.2%. The growth was 51.9% in [13]; 32.8% in test [14]; 23.7% in test [15]; 82.4% in test [16]; 74.3% in test [17].
